This is a sample that favours compounds with a hit; in the whole collection about 3.9% have one here.
TGFb inhibitor = inhibitors of TGF-b signaling. AID 588855. 410,000 tested, 1.2% active. Potency, µM (titrated, usually from 46.1 µM), without a hit: top-dose activity, negative = inhibition, most hits filed as inhibitors. HepG2 CAGA-GFP TGF-b/SMAD3 reporter, GFP fluorescence, 18 h; TGF-beta stimulated, 500 pg/mL final; further: on the % scale 0 is the no-effect control and ±100 the full control effect; nearly all actives have a fitted effect of over 65% in size
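Smad-responsive CAGA-GFP expression was quantified in HEPG2 cells exposed to compounds and 500 pg/mL final TGF-beta for 18 h at 37 degrees C; unstimulated wells defined full inhibition.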
HepG2 viability = kills HepG2 cells in TGF-b inhibitor counter-screen; HepG2 CAGA-GFP viability, ATP luminescence, 18 h; Potency, µM (titrated, usually from 46.1 µM), without a hit: at the top dose activity change, negative = cytotoxicity, usual class: cytotoxic; 410,000 tested, 0.76% active; AID 588856
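HepG2 CAGA-GFP cells (1000/well, DMEM with 1% FBS) received compound, then TGF-beta at 500 pg/mL final, and were incubated 18 hours at 37 degrees C. Viability was read by CellTiter-Glo luminescence. Media-only wells were set as complete cell-killing and DMSO as no toxicity.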
ATXN2 expr inh = inhibitors of ATXN2 expression; HEK-293 ATXN2-luciferase reporter, luminescence, 24 h; Potency, µM (titrated, usually from 57 µM), for inactives: at the top dose activity change, negative = inhibition, usual class: inhibitors; 360,000 tested, 0.72% active; AID 1745845; further: on the % scale 0 is the no-effect control and ±100 the full control effect; nearly all actives have a fitted effect of over 55% in size
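ATXN2-luciferase reporter cells (luciferase flanked by upstream and downstream ATXN2 gene portions) were treated 24 h at 37 °C with compounds at up to 57 uM. SteadyGlo luminescence gave expression; GF-AFC fluorescence gave viability.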
HT1080NT lethal = kills 2HG-producing HT-1080-NT fibrosarcoma cells. HT-1080-NT fibrosarcoma viability, CellTiter-Glo ATP luminescence, 48 h. Potency, µM (highest dose often 46.1 µM), without a hit: at the top dose activity, negative = less viability, usual class: cytotoxic. 360,000 tested, 1.6% active. AID 686970;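 further: NT is the 2HG producing partner of a matched IDH1 knockdown line; 0% = DMSO-treated cells and -100% = media-only wells without cells; nearly all actives have a fitted effect of over 55% in size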
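Viability of the 2HG-overproducing fibrosarcoma line after 48 hours of compound exposure at 37 degrees C was determined by luminescence with CellTiter-Glo, and concentration-effect curves were then fitted and categorized.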
ATXN viability = viability counter-screen for ATXN expression inhibitors; S2 cells (HEK-293 line with an ATXN2-luciferase reporter) viability, CellTiter-Fluor protease fluorescence, 24 h; Potency, µM (titrated, usually from 56.7 µM), usual class: cytotoxic; 400,000 tested, 0.49% active; AID 651635; further: nearly all actives have a fitted effect of over 40% in size
HT1080 IDH1KD tx = HT-1080 IDH1 knockdown cell toxicity (counter line); HT-1080 IDH1 knockdown viability, ATP luminescence, 48 h; Potency, µM (titrated, usually from 46.1 µM), inactives show at the highest dose activity, negative = toxicity, most hits filed as cytotoxic; 360,000 tested, 2% active;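 further: 0% = DMSO wells and -100% = cell-free medium wells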
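CellTiter-Glo luminescence after 48 h compound exposure at 37 degrees C of IDH1-knockdown HT-1080 cells in 5% FBS RPMI. %Activity scaled between DMSO wells and cell-free media wells, with curves fitted and assigned curve classes.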
* hit, by the source's call; i = inactive; ? = inconclusive; . = no result given; ! = not confirmed by another sample. The call rests on the fitted dose curve; in most records, active means well fitted curve in the direction sought with a large enough effect; inconclusive means small, poorly fitted or top-dose-only effect, or another doubt; inactive means no such curve, though single readings can be large; an effect the other way counts as inactive or inconclusive. Potency means the concentration at half of the fitted maximal effect.

SMILES	TGFb inhibitor	HepG2 viability	ATXN2 expr inh	HT1080NT lethal	ATXN viability	HT1080 IDH1KD tx
Cc1ccsc1C1Cc2c(C(=O)NCc3cccnc3)c(=O)cc(C)n2-c2ccccc2S1 (configuration not stated)	.	.	.	.	i	.
Cc1ccc(Cl)cc1N1CCN(C(=O)c2cnn(-c3ccc(Cl)cc3)c2C2CCNCC2)CC1	?	11µM*	32µM*	.	.	.
CC(/C=N/NC(=O)c1cc(C(C)(C)C)[nH]n1)=C\c1ccccc1	34%	-22%	9%	?	i	?
CO[C@H]1[C@H](NC(=O)c2ccsc2)c2ccccc2C12CCN(Cc1c(O)ccc3ccccc13)CC2	.	.	.	.	i	.
C(=N\Nc1nc(-c2ccccn2)nc2ccccc12)/c1ccccc1	1.8µM*	-35%	.	.	.	.
COc1ccc(C(=O)CC(=O)c2ccc(C(C)(C)C)cc2)cc1	-3%	-8%	?	1%	i	-17%
COC(=O)c1ccc(-n2c(C)cc(C(=O)CCl)c2C)cc1	20µM*	13µM*	15µM*	?	30µM*	?
Cc1ccc(C)c(Cn2c(=O)n(CCCC(=O)NCc3ccc4c(c3)OCO4)c(=O)c3sccc32)c1	-29%	-25%	.	.	.	.
O=C(Nc1ccccc1NC(=O)NC1CCCCC1)NC1CCCCC1	-18%	-11%	20µM*	-4%	?	5%
COc1ccc(-c2onc(C)c2C)cc1S(=O)(=O)NCC1CCN(Cc2cc(C)ccc2C)CC1	?	16µM*	.	.	.	.
CC(C)[C@H](N)C(=O)N[C@H]1CCC2C3CC=C4C[C@@H](O)CC[C@]4(C)C3CC[C@@]21C (some centres not stated)	?	20µM*	.	18µM*	?	?
OC(c1ccccc1)(c1ccccc1)C1CCN(CCCOc2cccc(OC(F)(F)F)c2)CC1	.	.	?	18µM*	.	16µM*
CCOc1ccc2nc(N3CCN(C(=O)c4ccco4)CC3)sc2c1	-1%	-23%	.	.	.	.
Cc1ccc2c(c1)cc1c(=O)n(Cc3ccc(Cl)cc3)nc(C)n12	-22%	-2%	5%	.	i	.
COc1ccc(NC(=O)CN2CCN(C(=O)N3CCOCC3)CC2)cc1	0%	3.5µM*	-4%	15%	i	10%
COc1cc(/C=C2\CCC/C(=C\c3ccc(O)c(OC)c3)C2=O)ccc1O	?	10µM*!	?	18µM*	.	5.8µM*
COc1cc(Br)cc(/C=N/NC(=O)Cc2ccc(C(F)(F)F)cc2[N+](=O)[O-])c1O	10µM*	16µM*	?	?	i	16µM*
CC(C)N(C)c1ncnc2c1ncn2[C@H]1CN(Cc2ccncc2)C[C@@H](CO)O1	-17%	3%	8%	3%	i	1%
COc1ccc(C(=O)c2cc([N+](=O)[O-])ccc2N2CCCC2)cc1	-23%	5%	-27%	3.3µM*	?	3.3µM*
O=S1(=O)CCOC[C@H](CC2CCCCC2)N1Cc1cccc(C(F)(F)F)c1	?	13µM*!	-26%	-16%	i	0%
COc1cccc(C(=O)NC2CC3CCCC(C2)N3CC(=O)Nc2ccccc2C(F)(F)F)c1 (configuration not stated)	?	-7%	?	?	?	?
CC1(C)CC(NC(=O)c2ccc(Cl)c(S(=O)(=O)N(Cc3ccccc3)c3ccccc3)c2)CC(C)(C)N1	?	18µM*	?	-23%	.	-24%
CC1CCCC(C)N1CCCNC(=O)c1cc2c(s1)-c1ccccc1OC2 (configuration not stated)	?	14µM*	?	?	i	21µM*
CC(C)C[C@@H](C(=O)NC1CCN(Cc2ccccc2)CC1)N1C(=O)N2CCc3c([nH]c4ccccc34)[C@@]2(C)C1=O	?	13µM*	?	?	25µM*	?
Fc1ccc(Nc2nc(Nc3ccc(F)cc3)nc(N3CCOCC3)n2)cc1	50%	-30%	-28%	.	i	.
SMILES	TGFb inhibitor	HepG2 viability	ATXN2 expr inh	HT1080NT lethal	ATXN viability	HT1080 IDH1KD tx
CCCCN(CC)CCNC(=O)c1cc2c(-c3ccc(Cl)cc3)nn(C)c2s1	?	20µM*!	?	21µM*	.	21µM*
CCC1CN(Cc2cn[nH]c2-c2ccc(OC)cc2)Cc2cc(OC)ccc2O1 (configuration not stated)	.	.	.	.	i	.
Cc1cc(OCCn2c(C3CC(=O)N(Cc4ccc(F)cc4)C3)nc3ccccc32)ccc1Cl (configuration not stated)	13µM*	-102%	?	.	.	.
Cn1c(=O)c2cc(NC(=O)CCc3ccccc3)ccc2n1-c1ccccc1F	?	-5%	10%	?	?	7.3µM*
CCOc1nc(C#N)nc(N(c2ccccc2)c2ccccc2)n1	3%	2%	.	.	.	.
Cc1ccc(Nc2nc(NCc3ccco3)c3ccccc3n2)cc1	11µM*	-47%	?	?	i	23µM*
CC(CCc1ccc(O)cc1)NC(c1ccccc1)c1ccc(Cl)cc1 (configuration not stated)	?	11µM*	?	10µM*	?	7.3µM*
Cc1cccc2nc(-c3ccccn3)c(Nc3ccccc3)n12	?	-40%	?	.	?	.
CC1=NN(C(=O)c2csc(C)c2)C(O)(C(F)(F)F)C1 (configuration not stated)	-6%	-71%	5%	3%	i	2%
Cc1ccc(C)c(Cn2c(C3CC(=O)N(c4ccccc4C)C3)nc3ccccc32)c1 (configuration not stated)	?	-22%	?	.	?	.
COc1ccc(/C=N/NC(=O)c2ccc(Cn3cc([N+](=O)[O-])cn3)o2)cc1O	34%	4%	7%	-3%	i	5%

Screening results from PubChem BioAssay.
